Where “and” joins values, the source holds several entries; their conditions need not be identical. Equal entries are not always repeated. Results filed as inconclusive are left out. A number with no mark means an inactive call. Calls of active or inactive are those of the source. Calls come from the whole dose curve; as a rule, active = well fitted curve in the direction sought with a large enough effect; inconclusive = small, poorly fitted or top-dose-only effect, or another doubt; inactive = no such curve, though single readings can be large; an effect the other way counts as inactive or inconclusive.
What was measured:
[1] = Viability qHTS for spleen associated tyrosine kinase inhibitor (SYKi) naive MV4-11 cells (AID 1963823); note: nearly all actives have a fitted effect of over 40% in size
Summary of the method: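 Viability of MV4-11 AML cells lacking prior SYK inhibitor exposure is scored by CellTiter-Glo luminescence following 72 hr compound incubation at 37 C, 5% CO2, seeded at 500 cells per well.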

[2] = Viability qHTS for spleen associated tyrosine kinase inhibitor (SYKi) drug resistant MV4-11 cells (AID 1963824); note: nearly all actives have a fitted effect of over 35% in size
Summary of the method: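 SYK inhibitor-resistant MV4-11 AML cells, 500 per well, added to predispensed compounds and incubated 72 hr at 37 C, 5% CO2. Viability measured by CellTiter-Glo luminescence after 10 min at room temperature.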

[3] = Cellular viability qHTS for adrenocortical cancer (ACC) cell line SW-13 (AID 1963989); conditions: SW-13 ACC cells viability, CellTiter-Glo, 48 h; activity (max response): active compounds read low; note: nearly all actives have a fitted effect of over 65% in size;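 for activity (max response): cells grown in serum-free medium with ITS supplement; % is set by controls: 0 for no effect and ±100 for the full control effect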
Summary of the method: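 SW-13 cells in ITS-supplemented serum-free DMEM were plated overnight, then exposed for 48 h at 37C to compound titrations (up to 46 uM final). Viability was read by CellTiter-Glo luminescence; four-parameter logistic fits gave IC50 and efficacy.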

[4] = Cellular viability qHTS for adrenocortical cancer (ACC) cell line NCI-H295R (AID 1963990); note: nearly all actives have a fitted effect of over 60% in size
Summary of the method: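 Luminescent ATP read-out (CellTiter-Glo, 20 min RT) after 48 h drug exposure of NCI-H295R cells; a titration up to 46 uM final. Data normalized to doxorubicin (100% inhibition) and DMSO (0%); 4-parameter fit gives IC50, max response.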
Potency is the fitted concentration of half-maximal effect.

Which results are given for `NC(=O)c1nc(F)c[nH]c1=O`?
Potency [1]: inactive; Potency [2]: inactive; activity (max response) [3]: 0.237%; Potency [4]: inactive

Which Potency [1] does the source give for `CN(C)C(=O)Oc1cccc([N+](C)(C)C)c1` here?
Its Potency is “inactive”.

What about the Potency [2] of the same molecule?
Its Potency is “inactive”.

And the activity (max response) [3]?
Its activity (max response) is 16.2%.

And the Potency [4]?
Its Potency is “inactive”.

For `Cc1cc(C(C#N)c2ccc(Cl)cc2)c(Cl)cc1NC(=O)c1cc(I)cc(I)c1O` (stereo unspecified), which Potency [1] is on record?
Its Potency is 18.8 µM (active).

What about the Potency [2] of the same molecule?
The Potency was 18.8 µM (active) and 23.1 µM (active).

And the Potency [3]?
The Potency was 4.11 µM (active).

And the Potency [4]?
Its Potency is 3.66 µM (active).

Which Potency [1] does the source give for `CS(=O)(=O)N1CCC(NC(=O)c2[nH]ncc2NC(=O)c2c(Cl)cccc2Cl)CC1` here?
Its Potency is 0.934 µM (active).

And the Potency [2]?
Its Potency is 0.291 µM (active).

What about the Potency [3] of the same molecule?
The Potency was 3.98 µM (active).

And the Potency [4]?
The Potency was 11.2 µM (active).

For `CN1CCN(c2ccc3nc(-c4c(N)c5c(F)cccc5[nH]c4=O)[nH]c3c2)CC1`, which Potency [1] is on record?
The Potency was 0.0116 µM (active).

And the Potency [2]?
The Potency was 16.4 nM (active) and 18.6 nM (active).

What about the Potency [3] of the same molecule?
The Potency was 15.8 µM (active).

And the Potency [4]?
The Potency was 17.8 µM (active).

Which results are given for `COc1cccc2c1C(=O)c1c(O)c3c(c(O)c1C2=O)C[C@@](O)(C(=O)CO)C[C@@H]3O[C@H]1C[C@H](N)[C@H](O[C@@H]2CCCCO2)[C@H](C)O1`?
Potency [1]: 0.75 µM (active); Potency [2]: 3.35 µM (active); Potency [3]: 0.731 µM (active); Potency [4]: 3.66 µM (active)

For `CC(=O)OCC1=C(C(=O)O)N2C(=O)[C@@H](NC(=O)Cc3cccs3)[C@H]2SC1`, which Potency [1] is on record?
The Potency was “inactive”.

And the Potency [2]?
Its Potency is “inactive”.

And the activity (max response) [3]?
Its activity (max response) is 10.2%.

And the Potency [4]?
The Potency was “inactive”.

For `Cc1cc(O)cc2c1O[C@](C)(CCC[C@H](C)CCC[C@H](C)CCCC(C)C)CC2`, which Potency [1] is on record?
The Potency was “inactive”.

And the Potency [2]?
Its Potency is “inactive”.

And the activity (max response) [3]?
The activity (max response) was 7.62%.

What about the Potency [4] of the same molecule?
Its Potency is “inactive”.

Which results are given for `CN1C(=O)N[C@H](Cc2c[nH]c3c(Cl)cccc23)C1=O`?
Potency [1]: inactive; Potency [2]: inactive; activity (max response) [3]: -3.83%; Potency [4]: inactive

Which results are given for `COC1CCC(N2C(=O)CNc3ncc(-c4ccc(C(C)(C)O)nc4)nc32)CC1` (stereo unspecified)?
Potency [1]: 5.25 µM (active); Potency [2]: 4.17 µM (active); Potency [3]: 15.8 µM (active); Potency [4]: 15.8 µM (active)

Which Potency [1] does the source give for `Nc1ncnc2c1c(-c1cccc(OCc3ccccc3)c1)cn2C1CC(CN2CCCC2)C1` (stereo unspecified) here?
The Potency was 0.517 µM (active).

And the Potency [2]?
Its Potency is 1.3 µM (active).

And the Potency [3]?
Its Potency is 25.1 µM (active).

And the Potency [4]?
The Potency was 2.24 µM (active).

Which results are given for `O=C(O)c1ccccc1C(=O)Nc1ccc(S(=O)(=O)Nc2nccs2)cc1`?
Potency [1]: inactive; Potency [2]: inactive; activity (max response) [3]: -9.68%; Potency [4]: inactive

With `OC[C@@H](O)[C@@H](O)[C@H](O)[C@H](O)CO` as the molecule, how does the Potency [1] read?
The Potency was “inactive”.

And the Potency [2]?
The Potency was “inactive”.

And the activity (max response) [3]?
The activity (max response) was -5.63%.

And the Potency [4]?
Its Potency is “inactive”.

What does the source list for `CO[C@H]1/C=C/O[C@@]2(C)Oc3c(C)c(O)c4c(O)c(c5c(c4c3C2=O)=NC2(CCN(CC(C)C)CC2)N=5)NC(=O)/C(C)=C/C=C/[C@H](C)[C@H](O)[C@@H](C)[C@@H](O)[C@@H](C)[C@H](OC(C)=O)[C@@H]1C`?
Potency [1]: 18.6 µM (active); Potency [2]: 18.6 µM (active); activity (max response) [3]: -11.1%; Potency [4]: inactive
